# From PubChem BioAssay (EPA / NIEHS)
# “And” between values parts separate entries of the source, which are not always exact repeats. Identical values can stand only once. Results filed as inconclusive are left out. The source made the active and inactive calls. Rule for the calls, unless noted: active = hit-call score of the fitted dose curve at least 0.9, where 1 is the maximum; inconclusive = response in the unintended direction; inactive = score below 0.9.
# Legend:
# [1] = read-out: Intercellular Adhesion Molecule 1 (ICAM1), ICAM1 (gene 3383); test: BSK_3C_ICAM1: BioMAP Diversity Plus: 3C Assay for Intercellular Adhesion Molecule 1 (ICAM1) Biomarker Activity (AID 2283003; active = hit-call score of the fitted dose curve at least 0.9, where 1 is the maximum; inactive = score below 0.9); conditions: primary human endothelial cells (HUVEC); actives raise or lower the signal
# How it was run: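 Primary human umbilical vein endothelial cells in the BioMAP 3C system were exposed to chemicals for 24 h, then ICAM-1 was quantified by ELISA. Activity was fitted bidirectionally against the DMSO negative control baseline.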
# [2] = molecular target: Peroxisome proliferator-activated receptor gamma (Homo sapiens) (UniProt P37231); test: ATG_PPARg_TRANS: Attagene TRANS-FACTORIAL HepG2 Assay for human Peroxisome Proliferator-activated Receptor-gamma (PPARg) (AID 2283007)
# How it was run: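 A TRANS-format multiplexed reporter assay measures activity of an exogenous chimeric NR-Gal4 protein in HepG2 cells. After 24 h of chemical exposure, reporter transcripts are amplified, fluorescently labelled and sized by capillary electrophoresis, with gain of signal scored against DMSO.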
# [3] = molecular target: Nuclear receptor subfamily 1 group I member 2 (Homo sapiens) (UniProt O75469); test: ATG_PXR_TRANS: Attagene TRANS-FACTORIAL HepG2 Assay for human Pregnane X Receptor (PXR) (AID 2283008)
# How it was run: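 Fluorescence intensity of FAM-labelled, HpaI-digested reporter amplicons, separated by capillary electrophoresis, quantifies induction. HepG2 cells with PXR-Gal4 trans-reporter system were exposed 24 h; DMSO defines baseline.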
# [4] = molecular target: human RAR-related Orphan Receptor beta (RORb), RORB (gene 6096) (UniProt Q92753); test: ATG_RORb_TRANS: Attagene TRANS-FACTORIAL HepG2 Assay for human RAR-related Orphan Receptor beta (RORb) (AID 2283010)
# How it was run: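 HepG2 cells were transiently transfected with multiplexed GAL4-UAS reporter units expressing chimeric nuclear receptor–GAL4 proteins, then dosed for 24 h. Reporter mRNA was quantified by RT-PCR with fluorescent labelling and capillary electrophoresis; gain of signal was fitted relative to DMSO.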
# [5] = molecular target: human RAR-related Orphan Receptor gamma (RORg), RORC (gene 6097) (UniProt P51449); test: ATG_RORg_TRANS: Attagene TRANS-FACTORIAL HepG2 Assay for human RAR-related Orphan Receptor gamma (RORg) (AID 2283011);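 for AC50: potency for induction of reporter transcripts above DMSO so activators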
# How it was run: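 Reporter transcripts from a transfected RORg-GAL4 chimera in HepG2 cells were quantified 24 h after dosing by RT-PCR, 6-FAM labelling, HpaI digestion and capillary electrophoresis; increases over DMSO baseline were fitted.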
# [6] = molecular target: Retinoic acid receptor RXR-alpha (Homo sapiens) (UniProt P19793); test: ATG_RXRa_TRANS: Attagene TRANS-FACTORIAL HepG2 Assay for human Retinoid X Receptor alpha (RXRa) (AID 2283012)
# How it was run: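 HepG2 cells transiently transfected with multiplexed GAL4-UAS reporter units and chimeric NR-GAL4 fusions, dosed 24 h. Reporter mRNA measured by RT-PCR, FAM labelling, HpaI digestion and capillary electrophoresis; gain-of-signal fitted relative to DMSO baseline.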
# [7] = molecular target: human Peroxisome Proliferator-activated Receptor delta (PPARd), PPARD (gene 5467) (UniProt Q03181); test: ATG_PPARd_TRANS: Attagene TRANS-FACTORIAL HepG2 Assay for human Peroxisome Proliferator-activated Receptor delta (PPARd) (AID 2283002)
# How it was run: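 Fluorescence from capillary electrophoresis of labelled RT-PCR reporter fragments gives the signal; DMSO sets baseline. Cells: HepG2 transiently carrying GAL4-UAS reporter units plus chimeric nuclear receptor-Gal4 proteins, exposed to chemicals for 24 h.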
# [8] = molecular target: Retinoic acid receptor alpha (Homo sapiens) (UniProt P10276); test: ATG_RARa_TRANS: Attagene TRANS-FACTORIAL HepG2 Assay for human Retinoic Acid Receptor alpha (RARa) (AID 2283005)
# How it was run: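 HepG2 transiently transfected with multiplex GAL4-UAS reporter units including a human RARa–GAL4 chimera; 24 h compound exposure. Reporter mRNA quantified by RT-PCR, 6-FAM labeling and capillary electrophoresis; gain of signal versus DMSO.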
# [9] = molecular target: human Retinoic Acid Receptor gamma (RARg), RARG (gene 5916) (UniProt P13631); test: ATG_RARg_TRANS: Attagene TRANS-FACTORIAL HepG2 Assay for human Retinoic Acid Receptor gamma (RARg) (AID 2283009)
# How it was run: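 HepG2 cells transiently transfected with multiplexed reporter units expressing chimeric RARg-GAL4 and GAL4-UAS-driven reporters; 24 h compound exposure. Reporter mRNA quantified by RT-PCR with fluorescent labelling and capillary electrophoresis; gain-of-signal fitted relative to DMSO baseline.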
# [10] = molecular target: human Retinoic Acid Receptor beta (RARb), RARB (gene 5915) (UniProt P10826); test: ATG_RARb_TRANS: Attagene TRANS-FACTORIAL HepG2 Assay for human Retinoic Acid Receptor beta (AID 2283004)
# How it was run: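 Induction of reporter mRNA from a chimeric RARb-Gal4 construct was measured by RT-PCR, FAM labelling, HpaI digestion and capillary electrophoresis. Measurements followed 24 h compound treatment of transiently transfected human HepG2 liver cells, with DMSO as baseline.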
# Sequence of human Peroxisome Proliferator-activated Receptor delta (PPARd), PPARD (gene 5467) (Q03181 whole entry, looked up, the tested form may be a part): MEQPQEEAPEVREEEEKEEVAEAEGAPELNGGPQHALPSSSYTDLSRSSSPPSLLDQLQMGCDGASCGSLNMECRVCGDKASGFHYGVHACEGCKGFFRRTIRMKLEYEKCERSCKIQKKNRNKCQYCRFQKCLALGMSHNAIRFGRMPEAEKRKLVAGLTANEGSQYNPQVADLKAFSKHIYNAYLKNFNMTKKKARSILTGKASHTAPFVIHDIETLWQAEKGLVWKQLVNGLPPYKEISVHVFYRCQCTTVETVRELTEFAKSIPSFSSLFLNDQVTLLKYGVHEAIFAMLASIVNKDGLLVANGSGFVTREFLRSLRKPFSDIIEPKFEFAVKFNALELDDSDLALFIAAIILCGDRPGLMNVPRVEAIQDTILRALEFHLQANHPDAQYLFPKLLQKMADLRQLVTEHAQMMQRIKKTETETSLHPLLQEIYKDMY
# Sequence of Retinoic acid receptor RXR-alpha (Homo sapiens) (P19793 whole entry, looked up, the tested form may be a part): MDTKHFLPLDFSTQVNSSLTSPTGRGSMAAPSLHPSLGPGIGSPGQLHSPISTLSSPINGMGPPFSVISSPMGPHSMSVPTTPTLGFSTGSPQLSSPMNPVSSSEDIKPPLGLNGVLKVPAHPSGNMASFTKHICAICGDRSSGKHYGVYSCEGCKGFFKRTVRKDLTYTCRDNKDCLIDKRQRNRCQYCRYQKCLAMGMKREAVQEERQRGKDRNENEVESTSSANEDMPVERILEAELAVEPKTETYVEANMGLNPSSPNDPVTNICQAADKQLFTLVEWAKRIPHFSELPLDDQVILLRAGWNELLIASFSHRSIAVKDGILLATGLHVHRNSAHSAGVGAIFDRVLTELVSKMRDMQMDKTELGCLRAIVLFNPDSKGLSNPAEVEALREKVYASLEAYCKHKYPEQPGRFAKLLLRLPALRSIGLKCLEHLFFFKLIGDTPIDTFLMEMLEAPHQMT
# Sequence of human Retinoic Acid Receptor beta (RARb), RARB (gene 5915) (P10826 whole entry, looked up, the tested form may be a part): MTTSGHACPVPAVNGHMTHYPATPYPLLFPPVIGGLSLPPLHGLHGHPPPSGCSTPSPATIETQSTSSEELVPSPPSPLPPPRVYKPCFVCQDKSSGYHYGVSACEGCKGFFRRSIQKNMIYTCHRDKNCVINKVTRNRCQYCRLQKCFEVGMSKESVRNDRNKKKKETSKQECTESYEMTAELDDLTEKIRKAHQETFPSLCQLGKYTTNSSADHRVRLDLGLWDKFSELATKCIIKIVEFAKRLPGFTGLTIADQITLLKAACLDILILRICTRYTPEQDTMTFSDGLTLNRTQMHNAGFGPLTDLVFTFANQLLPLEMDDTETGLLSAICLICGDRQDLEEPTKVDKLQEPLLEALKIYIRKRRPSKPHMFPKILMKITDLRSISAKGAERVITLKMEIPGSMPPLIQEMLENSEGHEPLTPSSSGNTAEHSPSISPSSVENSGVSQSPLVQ
# Sequence of Peroxisome proliferator-activated receptor gamma (Homo sapiens) (P37231 whole entry, looked up, the tested form may be a part): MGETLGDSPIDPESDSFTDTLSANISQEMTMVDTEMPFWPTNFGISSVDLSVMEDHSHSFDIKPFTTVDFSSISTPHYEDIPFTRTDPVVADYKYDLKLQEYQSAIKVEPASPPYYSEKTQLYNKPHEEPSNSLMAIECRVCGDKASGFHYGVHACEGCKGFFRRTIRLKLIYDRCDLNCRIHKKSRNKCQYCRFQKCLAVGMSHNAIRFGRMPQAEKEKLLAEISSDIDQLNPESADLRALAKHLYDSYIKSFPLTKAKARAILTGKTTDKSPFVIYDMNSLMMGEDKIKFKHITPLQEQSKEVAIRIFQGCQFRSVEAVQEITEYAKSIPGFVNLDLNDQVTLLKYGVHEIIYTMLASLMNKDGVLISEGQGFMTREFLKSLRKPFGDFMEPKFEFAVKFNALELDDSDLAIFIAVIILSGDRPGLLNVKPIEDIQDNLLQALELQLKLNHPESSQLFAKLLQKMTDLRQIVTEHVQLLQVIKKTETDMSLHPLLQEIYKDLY
# Sequence of human RAR-related Orphan Receptor gamma (RORg), RORC (gene 6097) (P51449 whole entry, looked up, the tested form may be a part): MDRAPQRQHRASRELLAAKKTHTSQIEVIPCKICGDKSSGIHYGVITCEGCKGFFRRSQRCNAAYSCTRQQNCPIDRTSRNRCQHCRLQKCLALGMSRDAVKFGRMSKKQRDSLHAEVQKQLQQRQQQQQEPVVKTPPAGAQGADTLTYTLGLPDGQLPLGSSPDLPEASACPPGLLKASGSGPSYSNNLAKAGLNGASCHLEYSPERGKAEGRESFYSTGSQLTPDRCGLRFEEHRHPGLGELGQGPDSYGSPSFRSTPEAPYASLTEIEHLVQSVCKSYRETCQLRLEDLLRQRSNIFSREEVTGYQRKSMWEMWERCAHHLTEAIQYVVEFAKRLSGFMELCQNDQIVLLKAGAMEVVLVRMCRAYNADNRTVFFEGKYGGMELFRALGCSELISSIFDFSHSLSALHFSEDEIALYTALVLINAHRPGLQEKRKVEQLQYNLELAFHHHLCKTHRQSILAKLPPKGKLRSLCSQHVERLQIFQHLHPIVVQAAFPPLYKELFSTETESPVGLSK
# Sequence of human Retinoic Acid Receptor gamma (RARg), RARG (gene 5916) (P13631 whole entry, looked up, the tested form may be a part): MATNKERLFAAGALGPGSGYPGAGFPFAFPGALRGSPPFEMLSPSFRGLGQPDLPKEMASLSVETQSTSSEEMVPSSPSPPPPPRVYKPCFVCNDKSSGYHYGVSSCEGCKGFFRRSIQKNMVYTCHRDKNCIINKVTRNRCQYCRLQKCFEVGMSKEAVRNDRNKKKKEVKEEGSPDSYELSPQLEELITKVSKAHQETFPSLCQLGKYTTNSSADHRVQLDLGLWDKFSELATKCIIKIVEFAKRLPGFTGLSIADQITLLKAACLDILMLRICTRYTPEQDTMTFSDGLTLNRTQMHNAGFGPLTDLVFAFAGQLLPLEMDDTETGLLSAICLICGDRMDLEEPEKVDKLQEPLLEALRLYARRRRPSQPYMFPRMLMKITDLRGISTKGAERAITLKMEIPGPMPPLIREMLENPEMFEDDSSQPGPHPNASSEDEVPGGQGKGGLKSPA
# Sequence of Nuclear receptor subfamily 1 group I member 2 (Homo sapiens) (O75469 whole entry, looked up, the tested form may be a part): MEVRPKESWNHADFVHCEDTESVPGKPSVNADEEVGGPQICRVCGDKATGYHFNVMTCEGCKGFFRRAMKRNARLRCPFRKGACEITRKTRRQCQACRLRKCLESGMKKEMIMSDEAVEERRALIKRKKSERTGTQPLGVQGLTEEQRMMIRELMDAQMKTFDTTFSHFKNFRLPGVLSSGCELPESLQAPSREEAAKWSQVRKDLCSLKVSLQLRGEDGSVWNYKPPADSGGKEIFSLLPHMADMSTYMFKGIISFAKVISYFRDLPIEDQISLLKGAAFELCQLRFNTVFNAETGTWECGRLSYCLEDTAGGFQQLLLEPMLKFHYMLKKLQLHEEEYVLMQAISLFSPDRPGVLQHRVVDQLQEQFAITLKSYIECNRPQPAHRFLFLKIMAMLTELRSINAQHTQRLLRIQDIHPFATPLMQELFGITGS
# Sequence of human RAR-related Orphan Receptor beta (RORb), RORB (gene 6096) (Q92753 whole entry, looked up, the tested form may be a part): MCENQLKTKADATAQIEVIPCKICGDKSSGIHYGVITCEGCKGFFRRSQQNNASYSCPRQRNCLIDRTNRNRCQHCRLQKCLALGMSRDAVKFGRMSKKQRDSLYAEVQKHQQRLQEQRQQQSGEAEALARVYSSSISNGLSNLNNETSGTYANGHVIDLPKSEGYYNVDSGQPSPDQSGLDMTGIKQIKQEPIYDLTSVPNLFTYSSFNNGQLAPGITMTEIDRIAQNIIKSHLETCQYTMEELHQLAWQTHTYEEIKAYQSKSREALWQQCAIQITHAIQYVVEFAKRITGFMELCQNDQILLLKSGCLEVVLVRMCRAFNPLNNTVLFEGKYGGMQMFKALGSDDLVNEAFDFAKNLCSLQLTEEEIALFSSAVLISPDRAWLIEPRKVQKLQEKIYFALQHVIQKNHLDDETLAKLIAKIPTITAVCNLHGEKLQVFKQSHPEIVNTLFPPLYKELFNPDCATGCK
# Sequence of Retinoic acid receptor alpha (Homo sapiens) (P10276 whole entry, looked up, the tested form may be a part): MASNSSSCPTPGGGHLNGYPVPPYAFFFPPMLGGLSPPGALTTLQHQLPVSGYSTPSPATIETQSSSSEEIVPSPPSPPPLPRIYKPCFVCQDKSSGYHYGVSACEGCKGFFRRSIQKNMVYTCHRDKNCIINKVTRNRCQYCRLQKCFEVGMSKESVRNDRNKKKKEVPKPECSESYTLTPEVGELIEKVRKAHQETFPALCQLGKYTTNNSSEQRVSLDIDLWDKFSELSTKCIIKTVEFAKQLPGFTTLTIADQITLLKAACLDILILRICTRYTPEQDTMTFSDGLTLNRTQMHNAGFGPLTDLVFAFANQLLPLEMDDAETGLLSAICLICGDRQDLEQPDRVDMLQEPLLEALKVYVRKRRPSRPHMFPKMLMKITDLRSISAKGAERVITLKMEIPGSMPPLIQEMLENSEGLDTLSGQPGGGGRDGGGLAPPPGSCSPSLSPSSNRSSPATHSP
compound,measurement,setting,value
C=CC(=O)OCC(Br)CBr (centres undefined),AC50,[1],30.1 µM (active)
same,AC50,[2],51.6 µM (active)
same,AC50,[3],100 µM (active)
same,outcome,[4],inactive
same,AC50,[5],176 µM (active)
same,outcome,[6],inactive
CCCOCCOCCOCCO,outcome,[7],inactive
same,outcome,[3],inactive
same,outcome,[5],inactive
CC1OC1C1CCC2(C)OC2C1 (centres undefined),outcome,[1],inactive
same,outcome,[8],inactive
same,AC50,[3],23.4 µM (active)
same,outcome,[4],inactive
same,outcome,[6],inactive
CCCCC(CC)COCC1CO1 (centres undefined),outcome,[1],inactive
same,outcome,[2],inactive
same,outcome,[5],inactive
same,outcome,[6],inactive
Cc1ccc(OC(=O)CC(C)C)cc1,outcome,[7],inactive
same,outcome,[5],inactive
same,outcome,[6],inactive
C=COCCCC,outcome,[7],inactive
same,outcome,[5],inactive
COc1ccc2nc(N)sc2c1,outcome,[1],inactive
same,outcome,[2],inactive
same,outcome,[3],inactive
same,outcome,[9],inactive
same,outcome,[4],inactive
same,outcome,[6],inactive
O=[N+]([O-])c1ccc(CO)cc1,outcome,[7],inactive
same,outcome,[3],inactive
same,outcome,[4],inactive
same,outcome,[6],inactive
CC(=O)CC(N)=O,outcome,[7],inactive
same,outcome,[6],inactive
O=S(=O)(O)c1ccc2cc(O)c(S(=O)(=O)O)cc2c1,outcome,[7],inactive
same,outcome,[6],inactive
OCCNCc1ccccc1,outcome,[7],inactive
same,outcome,[4],inactive
same,outcome,[5],inactive
same,outcome,[6],inactive
NC(=O)c1ccccc1O,outcome,[7],inactive
same,outcome,[3],inactive
same,outcome,[6],inactive
CCOC(=O)N1CCC(=C2c3ccc(Cl)cc3CCc3cccnc32)CC1,outcome,[7],inactive
same,outcome,[6],inactive
CCCCNc1ccc(NCCCC)c2c1C(=O)c1ccccc1C2=O,outcome,[1],inactive
same,outcome,[2],inactive
same,outcome,[3],inactive
CCOCC(=O)O,outcome,[7],inactive
same,outcome,[6],inactive
CC(C)(C)c1ccc(-c2ccc(C(C)(C)C)cc2)cc1,outcome,[7],inactive
same,outcome,[3],inactive
same,outcome,[4],inactive
same,outcome,[6],inactive
CC1(C)S[C@@H]2[C@H](NC(=O)COc3ccccc3)C(=O)N2[C@H]1C(=O)O,outcome,[7],inactive
same,outcome,[4],inactive
O=Nc1ccc(O)cc1,outcome,[1],inactive
same,outcome,[10],inactive
same,outcome,[5],inactive
same,outcome,[6],inactive
CCCCCCOC(=O)C(C)CC (centres undefined),outcome,[7],inactive
same,outcome,[4],inactive
same,outcome,[6],inactive
COCCOCCOCCOCCOC,outcome,[7],inactive
same,outcome,[6],inactive
O=c1[nH]nc(-c2ccc([N+](=O)[O-])o2)o1,outcome,[7],inactive
same,outcome,[3],inactive
same,outcome,[4],inactive
same,outcome,[6],inactive
OC1CCCC1,outcome,[7],inactive
same,outcome,[4],inactive
O=C1CCCN1CCO,outcome,[1],inactive
same,outcome,[3],inactive
same,outcome,[4],inactive
same,outcome,[5],inactive
CC(C)COC(=O)C=Cc1ccccc1,outcome,[7],inactive
same,AC50,[3],29.4 µM (active)
same,outcome,[4],inactive
same,outcome,[6],inactive
CC1(C)O[C@@H]2C[C@H]3[C@@H]4C[C@H](F)C5=CC(=O)CC[C@]5(C)[C@H]4[C@@H](O)C[C@]3(C)[C@]2(C(=O)CO)O1,outcome,[7],inactive
same,AC50,[3],27 µM (active)
same,outcome,[6],inactive
CN1C(=O)N(C)C(O)C1O (centres undefined),outcome,[1],inactive
same,outcome,[2],inactive
same,outcome,[6],inactive
COCCCOCCCOC,outcome,[7],inactive
same,outcome,[3],inactive
same,outcome,[5],inactive
C=CCOc1c(Br)cc(Br)cc1Br,AC50,[1],28.7 µM (active)
same,outcome,[10],inactive
same,outcome,[8],inactive
same,outcome,[2],inactive
same,AC50,[3],27.4 µM (active)
same,outcome,[9],inactive
same,outcome,[4],inactive
same,AC50,[6],56.2 µM (active)
N[C@H]1C(O)O[C@H](CO)[C@H](O)[C@@H]1O (some centres undefined),outcome,[7],inactive
same,outcome,[6],inactive
CCOC(=O)CC(C(C)=O)C(C)=O,outcome,[7],inactive
same,outcome,[3],inactive
same,outcome,[4],inactive
same,outcome,[6],inactive
CC1(C)O[C@@H]2C[C@H]3[C@@H]4C[C@H](F)C5=CC(=O)C=C[C@]5(C)[C@@]4(F)[C@@H](O)C[C@]3(C)[C@]2(C(=O)CO)O1,outcome,[7],inactive
same,outcome,[3],inactive
same,outcome,[6],inactive
CCOC(=O)c1ccccc1C(=C1C=C(Br)C(=O)C(Br)=C1)c1cc(Br)c(O)c(Br)c1,AC50,[1],21.1 µM (active) and 21.2 µM (active)
same,AC50,[2],3.1 µM (active)
same,outcome,[3],inactive
O=c1c2ccccc2oc2ccccc12,outcome,[1],inactive
same,outcome,[10],inactive
same,AC50,[3],27.3 µM (active)
same,outcome,[9],inactive
same,outcome,[6],inactive
O=S(=O)(O)c1cc(S(=O)(=O)O)c2ccc3c(S(=O)(=O)O)cc(S(=O)(=O)O)c4ccc1c2c43,outcome,[7],inactive
same,outcome,[9],inactive
same,outcome,[4],inactive
CCCCCCCCc1ccc(Nc2ccc(CCCCCCCC)cc2)cc1,outcome,[1],inactive
same,outcome,[10],inactive
same,outcome,[2],inactive
same,outcome,[9],inactive
same,outcome,[6],inactive
O=C1CCC(=O)N1Cl,outcome,[7],inactive
same,outcome,[3],inactive
same,outcome,[6],inactive
O=C(Nc1ccccc1SSc1ccccc1NC(=O)c1ccccc1)c1ccccc1,outcome,[1],inactive
same,AC50,[2],17.7 µM (active)
same,outcome,[6],inactive
Nc1nc2ccccc2[nH]1,outcome,[10],inactive
same,outcome,[2],inactive
same,outcome,[3],inactive
NC(CO)(CO)CO,outcome,[10],inactive
same,outcome,[5],inactive
c1ccc2c(c1)ccc1cc3c(ccc4ccccc43)cc12,outcome,[1],inactive
same,outcome,[9],inactive
same,outcome,[4],inactive
same,outcome,[5],inactive
same,outcome,[6],inactive
CC=CC(=O)N(CC)c1ccccc1C,outcome,[10],inactive
same,outcome,[2],inactive
same,outcome,[4],inactive
OC1OCCOC1O (centres undefined),outcome,[10],inactive
same,outcome,[3],inactive
same,outcome,[4],inactive
CC1(C)[C@H]2CC[C@]1(C)C(=O)C2,outcome,[10],inactive
same,outcome,[3],inactive
same,outcome,[9],inactive
same,outcome,[5],inactive
same,outcome,[6],inactive
